Bioassay records from PubChem BioAssay.
The list is not random: actives were taken first. Their share in the collection is about 3.5%.
FBW7 act = FBW7 E3 ligase activators, primary screen, biochemical, AlphaScreen, human; actives 0.13% (n = 650,000); AID 1259310, 2017; AlphaScreen FBW7–phospho-cyclin E peptide binding, activator screen; F-box/WD repeat-containing protein 7 (Homo sapiens), Q969H0; normalized activity (activation), % at 26.1 µM; in the data active = normalized activity above about 1.9%;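 note: purified mutant Fbw7 with reduced substrate affinity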
GPR151 activ = activators of human GPR151, primary screen, cell-based, PathHunter beta-arrestin, luminescence | PathHunter beta-arrestin GPR151 cells | actives 1% (n = 650,000) | activation, % at 11.2 µM; in the data active = activation above about 4.9%;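 note: 0% = median of compound wells and 100% = cells with positive control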
Target sequence (Q8TDV0 whole entry, looked up): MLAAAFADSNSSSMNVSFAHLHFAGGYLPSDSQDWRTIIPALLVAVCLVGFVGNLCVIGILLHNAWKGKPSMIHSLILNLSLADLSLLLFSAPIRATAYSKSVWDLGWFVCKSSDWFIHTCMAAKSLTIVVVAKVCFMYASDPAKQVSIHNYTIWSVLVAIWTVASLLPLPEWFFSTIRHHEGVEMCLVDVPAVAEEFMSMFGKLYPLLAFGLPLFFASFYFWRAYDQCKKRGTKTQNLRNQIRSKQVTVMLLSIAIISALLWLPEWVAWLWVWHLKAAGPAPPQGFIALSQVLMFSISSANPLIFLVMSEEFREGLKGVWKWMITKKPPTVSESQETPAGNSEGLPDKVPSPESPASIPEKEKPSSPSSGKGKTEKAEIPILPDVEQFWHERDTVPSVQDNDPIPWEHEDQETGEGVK
TEAD-YAP inh = TEAD-YAP interaction inhibition, primary screen, TEAD-YAP interaction inhibitor project, luminescence, HEK-TIYL cells; TEAD-Gal4/YAP UAS-luciferase luminescence; inhibition, % at 9.12 µM; actives 1.4% (n = 640,000); in the data active = inhibition above about 32%;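 note: 0% = median of test compound wells and 100% = reference inhibitor wells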
MITF inh = MITF inhibitors, primary screen, biochemical, AlphaScreen, human. Microphthalmia-associated transcription factor (Homo sapiens), O75030. AlphaScreen MITF homodimerization, bead proximity signal. inhibition, % at 2.6 µM. actives 0.91% (n = 650,000); in the data active = inhibition above about 50%;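 note: 0% = vehicle wells with protein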
GPR151 confirm = GPR151 activators, triplicate retest, confirmation, cell-based, PathHunter beta-arrestin, luminescence; shares compounds with GPR151 activ; GPR151 PathHunter beta-arrestin cells, 90 min; % of EA-reagent control over plate median; activation, % at 11.2 µM; 6,700 tested, under 10 active; AID 1508609, 2020;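 active = mean percent activation across replicates above the confirmation screen cutoff of 4.91%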
GPR119 ag = GPR119 activators in beta-arrestin cells, counter-screen for GPR151 activator project, cell-based, PathHunter beta-arrestin, luminescence, triplicate; 90 min; 0 = compound-well median, 100 = enzyme-acceptor control; AID 1508611, 2020; activation, % at 11.2 µM; actives 0.3% (n = 6,700); shares compounds with GPR151 activ;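 active = mean percent activation in the counterscreen above 29.09%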;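 note: counterscreen on off-target GPR119 to flag nonselective hits from the GPR151 activator screen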
An asterisk follows results filed as active; . = no result shown; ! = a repeat was not active.

SMILES	FBW7 act	GPR151 activ	TEAD-YAP inh	MITF inh	GPR151 confirm	GPR119 ag
COc1ccc(-c2cc(C(F)(F)F)n3nc(C(=O)N4CCCc5ccccc54)c(Cl)c3n2)cc1OC	0	0	-11	-9	.	.
COc1ccccc1CC(=O)N(C(C)C)C(C)C	0	-1	-5	-9	.	.
COc1ccc(CN2CCN(Cc3ccc(Br)cc3)CC2)c(OC)c1	-1	-2	-13	36	.	.
C=CCOc1ccc(/C(O)=C2\C(=O)C(=O)N(Cc3cccnc3)C2c2ccccc2F)c(C)c1 (stereo unspecified)	0	-2	-6	-8	.	.
Nc1nonc1C(=O)NCCNCc1ccccc1Cl	0	-1	-7	6	.	.
Cc1cccc(NC(=O)CSc2nnc(NC(=O)COc3ccc(Cl)cc3)s2)c1	0	6.5*	-6	1	-1	-5
Cn1c(=O)oc2cc(S(=O)(=O)N3CCC(N4CCCCC4)CC3)ccc21	0	5.9*	-4	16	-1	-9
COc1ccc(C2/C(=C(/O)c3ccc(Br)cc3)C(=O)C(=O)N2CCCN(C)C)cc1 (stereo unspecified)	0	0	-11	5	.	.
Cc1ccc(S(=O)(=O)NCC(=O)NN=C2CCC(C)CC2)cc1 (stereo unspecified)	0	6.5*	-1	-12	-1	-15
O=C(Nc1ccc(O)c(C(=O)O)c1)c1ccc2c(c1)C(=O)N(Cc1ccccc1)C2=O	0	0	5	6	.	.
Cc1cccc(NC(=O)N2CCC(NC(=O)C3CCCCC3)CC2)c1	0	5.9*	-4	-9	1	2
CCc1ccc(N(CC(=O)N2CCN(CC)CC2)S(C)(=O)=O)cc1	0	3	-11	-1	.	.
CCCNc1ccnc2c(-c3cccc(C(C)=O)c3)cnn12	0	-1	-39	-19	.	.
CCN(CC)C(=O)CSc1nc2c(sc(=S)n2-c2ccc(C)c(C)c2)c(=O)n1-c1ccccc1C	0	-1	-11	4	.	.
CCOC(=O)c1[nH]c(=O)[nH]c1CSc1nc2ccccc2[nH]1	0	11*	-1	-15	1	6
O=C(COc1ccc(Br)cc1)N(c1ccccc1)C1C=CS(=O)(=O)C1 (stereo unspecified)	0	6.3*	13	2	0	-1
CCCCCCCCCCCCC/C=C/[C@@H](O)[C@H](COP(=O)(O)O)NC(=O)CCCCCCC	.	5.2*	.	-7	0	-11
Cc1[nH]c2ccccc2c1/C=N/NC(=O)c1cccnc1	0	5.2*	-13	1	-1	7
C#CCN(CC#C)c1cccc(Cl)c1	0	8.2*	-3	11	-1	-6
CC(=O)c1ccc(N=Nc2c(O)[nH]c(=O)[nH]c2=O)cc1	0	-2	13	-135	.	.
C=CCNC(=O)CN1CCN(C(=O)c2ccco2)CC1	0	0	7	9	.	.
Cc1ccc(CNCc2ccco2)cc1	0	7.0*	0	24	1	8
COc1ccccc1/C=C/CN1CCNC(=O)C1CC(=O)NC1CCC1 (stereo unspecified)	0	0	7	-6	.	.
COc1ccc(OC)c(/C=C2\NC(=O)N(Cc3ccc(Cl)cc3)C2=O)c1	1	7.9*	6	8	0	-5
c1ccc(Oc2ccc(-c3[nH]c(-c4ccccc4)nc3-c3ccccc3)cc2)cc1	0	5.3*	0	5	1	5
SMILES	FBW7 act	GPR151 activ	TEAD-YAP inh	MITF inh	GPR151 confirm	GPR119 ag
COc1ccc(C(=O)N2CCN(c3cccc(C)c3C)CC2)cc1	0	1	1	6	.	.
COc1ccc(OC)c(N2CC(O)(c3ccc(OC)c(OC)c3)[N+]3=C2SCCC3)c1 (stereo unspecified)	0	5.4*	0	-6	0	-11
CC(=O)c1ccc(NC(=O)CN2CCN(Cc3nc4ccccc4n3C)CC2)cc1	0	6.3*	-3	1	0	-3
COCCNc1nc2ccccn2c(=O)c1/C=C1\SC(=S)NC1=O	0	5.0*!	2	-5	-1	-10
CCOc1ccc(CNCc2cn[nH]c2-c2ccc(F)cc2)cc1	0	2	16	-2	.	.
O=C(Nc1ccc(Cl)cc1)c1cc(Cl)ccc1[N+](=O)[O-]	0	-1	7	-6	.	.
CC(=O)Nc1cc(-c2nc3ccccc3s2)ccc1C	0	0	-34	-4	.	.
c1cnc(Nc2cc(NCCN3CCOCC3)ncn2)cn1	0	2	-2	10	.	.
c1ccc2[nH]c(CNc3nc(Nc4ccc(-n5ccnc5)cc4)nc4c3ncn4C3CCCCC3)nc2c1	0	-2	-24	-9	.	.
COC(=O)c1ccc(CNc2ccc(F)c(F)c2)cc1	0	-1	-10	-23	.	.
O=C(NCc1nc(-c2ccccc2)no1)c1cc(Br)ccc1Cl	0	5.3*	7	3	1	1
CCN(CC)CC#CCN1c2ccccc2Sc2ccc(Cl)cc21	0	1	-7	15	.	.
COC(=O)CSc1nc(N)c(C#N)c(-c2ccco2)c1C#N	0	1	0	-11	.	.
FC(F)(F)c1cc(-c2ccccc2)n(-c2cc(N3CCCCC3)ncn2)n1	0	5.4*	0	3	0	-8
O=c1cc(CN2CCN(c3cccc(Cl)c3)CC2)occ1OCc1ccccc1	0	6.8*	3	-1	0	-4
C#CCN(Cc1ccco1)C(=O)CC1(c2ccccc2F)CC(=O)N(CCOC)C1=O (stereo unspecified)	0	6.7*	-1	11	0	-1
COc1ccc(C2CC(=O)c3c([nH]c(C(=O)OCCOC(C)C)c3C)C2)cc1 (stereo unspecified)	0	1	3	10	.	.
O=C(Nc1ccncc1)c1ccc(C(=O)Nc2ccncc2)cc1	0	0	5	1	.	.
COc1ccc(N2CCN(Cc3ccc([N+](=O)[O-])s3)CC2)cc1	0	5.1*	4	56*	0	9
